# PubChem BioAssay (NCATS)
# Inconclusive results are not listed. Active and inactive are the calls of the source. The call rests on the fitted dose curve; in most records, active means well fitted cell-killing curve with a large enough effect; inconclusive means small, poorly fitted or top-dose-only effect, or effect the other way; inactive means no such curve, though single readings can be large or run the other way.
# What was measured:
# [1] = Quantitative High-Throughput drug screen in 47 multiple myeloma cell lines against the NCATS MIPE library collection: FR4_PLB cell viability assay (AID 1918924; further: nearly all actives have a fitted effect of over 35% in size)
# Procedure, shortened: (§1)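 CellTiter-Glo luminescence (ATP) after 48 h compound exposure, 37C/5% CO2; 500 cells/well; MIPE 4.0 approved/investigational drugs pinned in; DMSO = 100%, media only = 0% viability.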
# [2] = Quantitative High-Throughput drug screen in 47 multiple myeloma cell lines against the NCATS MIPE library collection: AMO1_DSMZ cell viability assay (AID 1918927; further: nearly all actives have a fitted effect of over 30% in size)
# Procedure, shortened: (§2)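 Primary qHTS used for cherry-picking: cells at 500/well, library compounds for 48 h (37C, 5% CO2), luminescent ATP assay.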
# [3] = Quantitative High-Throughput drug screen in 47 multiple myeloma cell lines against the NCATS MIPE library collection: ARP1_JJKsccF8 cell viability assay (AID 1918928; further: nearly all actives have a fitted effect of over 40% in size)
# Procedure, shortened: (§3)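 ATP readout (CellTiter-Glo), 48 h drug incubation, 37 °C/5% CO2, 500 cells per well; normalisation to DMSO (100%) and media-only (0%) controls.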
# [4] = Quantitative High-Throughput drug screen in 47 multiple myeloma cell lines against the NCATS MIPE library collection: Karpas620_DSMZ cell viability assay (AID 1918959); further: nearly all actives have a fitted effect of over 30% in size
# Procedure, shortened: as §1
# [5] = Quantitative High-Throughput drug screen in 47 multiple myeloma cell lines against the NCATS MIPE library collection: KMM1_JCRB cell viability assay (AID 1918960); further: nearly all actives have a fitted effect of over 30% in size;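 on viability (% of DMSO): 100% = DMSO-treated cells and 0% = medium-only wells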
# Procedure, shortened: as §3
# [6] = Quantitative High-Throughput drug screen in 47 multiple myeloma cell lines against the NCATS MIPE library collection: Delta47_JCRB cell viability assay (AID 1918925; further: nearly all actives have a fitted effect of over 45% in size)
# Procedure, shortened: as §2
# [7] = Quantitative High-Throughput drug screen in 47 multiple myeloma cell lines against the NCATS MIPE library collection: EJM_DSMZ cell viability assay (AID 1918926; further: nearly all actives have a fitted effect of over 30% in size)
# Procedure, shortened: as §2
# [8] = Quantitative High-Throughput drug screen in 47 multiple myeloma cell lines against the NCATS MIPE library collection: ARD_JJKsccE7 cell viability assay (AID 1918929)
# Procedure, shortened: as §2
# [9] = Quantitative High-Throughput drug screen in 47 multiple myeloma cell lines against the NCATS MIPE library collection: Karpas417_ECACC cell viability assay (AID 1918961); details: Karpas417 myeloma viability, CellTiter-Glo ATP luminescence, 48 h; viability (% of DMSO): at 45.8 µM (top of the series)
# Procedure, shortened: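 Myeloma cells (500 per well) were exposed to MIPE 4.0 compounds by pin transfer and incubated 48 hours at 37C, 5% CO2. Viability was read as ATP by CellTiter-Glo luminescence, normalised to DMSO (100%) and media-only (0%) wells.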
# Potency means the concentration at half of the fitted maximal effect.
Structure (SMILES),Potency [1],Potency [2],Potency [3],Potency [4],Potency [5],Potency [6],Potency [7],Potency [8],Potency [9],viability (% of DMSO) [9]
O=C(O)[C@H](Cc1c[nH]c2ccccc12)N1C(=O)c2ccccc2C1=O,inactive,inactive,inactive,inactive,inactive,–,–,–,–,–
O=C(O)CO.[NH2-].[NH2-].[Pt+2],inactive,inactive,inactive,inactive,inactive,–,–,–,–,–
CC(=O)SC[C@@H](C)C(=O)N1CCC[C@H]1C(=O)N[C@@H](Cc1ccccc1)C(=O)O,–,inactive,inactive,inactive,inactive,inactive,inactive,inactive,inactive,–
Cc1cc(Nc2cc(NC(=O)c3c(Cl)cccc3Cl)ccn2)nc(N)n1,–,187 nM (active),296 nM (active),–,418 nM (active),18700 nM (active),16600 nM (active),209 nM (active),2640 nM (active),–
CCC1=C[C@@H]2CN(C1)Cc1c([nH]c3ccccc13)[C@@](C(=O)OC)(c1cc3c(cc1OC)N(C)[C@@H]1[C@@](O)(C(=O)OC)[C@H](OC(C)=O)[C@]4(CC)C=CCN5CC[C@]31[C@@H]54)C2,–,52.6 nM (active),5.3 nM (active),–,8.3 nM (active),23.5 nM (active),1050 nM (active),7.4 nM (active),–,–
COCCn1c2c([n+](Cc3cnccn3)c1C)C(=O)c1ccccc1C2=O,10.5 nM (active),52.6 nM (active),11.8 nM (active),–,–,16.6 nM (active),–,–,–,–
CC(=O)OCC(=O)[C@@]1(O)[C@H](C)C[C@H]2[C@@H]3C=C(C)C4=Cc5c(cnn5-c5ccccc5)C[C@]4(C)[C@@H]3[C@@H](O)C[C@@]21C,14800 nM (active),–,4690 nM (active),8330 nM (active),–,5900 nM (active),20900 nM (active),–,–,–
Nc1nc(-c2nn(Cc3ccccc3F)c3ncccc23)nc(N)c1N1CCOCC1,inactive,20900 nM (active),inactive,–,–,–,inactive,–,–,86.8% (active)
CC(C)(C)c1cnc(CSc2cnc(NC(=O)C3CCNCC3)s2)o1,–,1480 nM (active),209 nM (active),372 nM (active),187 nM (active),264 nM (active),105 nM (active),235 nM (active),132 nM (active),–
CCCCCCCCCC(=O)N[C@@H](Cc1c[nH]c2ccccc12)C(=O)N[C@H](CC(N)=O)C(=O)N[C@@H](CC(=O)O)C(=O)N[C@@H]1C(=O)NCC(=O)N[C@@H](CCCN)C(=O)N[C@@H](CC(=O)O)C(=O)N[C@H](C)C(=O)N[C@@H](CC(=O)O)C(=O)NCC(=O)N[C@H](CO)C(=O)N[C@@H]([C@@H](C)CC(=O)O)C(=O)N[C@@H](CC(=O)c2ccccc2N)C(=O)O[C@@H]1C,–,inactive,inactive,inactive,inactive,inactive,inactive,–,–,–
CCC[C@H](NC(=O)C(C#N)=Cc1cccc(Br)n1)c1ccccc1,2640 nM (active),–,4180 nM (active),6620 nM (active),–,1320 nM (active),2960 nM (active),–,5900 nM (active),–
CC(C)c1ccc(Cn2ccc3c4c(N)nc(NC5CC5)nc4ccc32)cc1,–,935 nM (active),4180 nM (active),1050 nM (active),2350 nM (active),3320 nM (active),14800 nM (active),3320 nM (active),10500 nM (active),–
CNC(=O)c1cc(Oc2ccc(NC(=O)Nc3cc(C(C)(C)C)nn3-c3ccc4ncccc4c3)c(F)c2)ccn1,4690 nM (active),7430 nM (active),8330 nM (active),23500 nM (active),16600 nM (active),5900 nM (active),–,9350 nM (active),9350 nM (active),–
O=c1[nH]c(=O)n(C2CCCO2)cc1F (configuration not stated),inactive,inactive,inactive,inactive,inactive,inactive,–,inactive,–,–
C[C@@]12O[C@@H](C[C@]1(O)CO)n1c3ccccc3c3c4c(c5c6ccccc6n2c5c31)CNC4=O,6620 nM (active),–,662 nM (active),–,526 nM (active),418 nM (active),2960 nM (active),–,–,–
Cc1cccc(C=NNc2cc(N3CCOCC3)nc(OCCc3ccccn3)n2)c1,4690 nM (active),–,–,469 nM (active),–,1320 nM (active),–,1050 nM (active),–,–
COC(=O)C[C@](O)(CCCC(C)(C)O)C(=O)O[C@@H]1C(OC)=C[C@]23CCCN2CCc2cc4c(cc2[C@H]13)OCO4,inactive,–,inactive,inactive,inactive,inactive,inactive,–,inactive,–
COc1cc2ncnc(Nc3ccc(F)c(Cl)c3)c2cc1NC(=O)C=CCN1CCCCC1,26400 nM (active),2960 nM (active),23500 nM (active),2960 nM (active),8330 nM (active),5260 nM (active),–,9350 nM (active),–,–
Nc1ccn([C@@H]2O[C@H](CO)[C@H](O)C2(F)F)c(=O)n1,–,59 nM (active),105 nM (active),469 nM (active),83.3 nM (active),41.8 nM (active),–,296 nM (active),–,–
Cc1ccc(CN2CCNCC2)cc1NC(=O)CNc1ccc(F)c(F)c1,–,–,–,–,inactive,inactive,3320 nM (active),inactive,–,–
CC(C)(C)c1cc(C(C)(C)C)c(NC(=O)c2c[nH]c3ccccc3c2=O)cc1O,–,inactive,–,inactive,inactive,inactive,–,inactive,inactive,–
